TCR-CD3 inh – human TCR-CD3 binding inhibition. TAMRA-labeled TCR probe fluorescence, biochemical. hit rate 0.37% among 360,000. inhibition, % at 9.4 µM; in the data active means inhibition above about 19%;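 further: recombinant mutant TCR 2C K166C tagged with TAMRA read by polarization; 0% = receptor in buffer alone and 100% = receptor with positive control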
PAFAH1B2 FP inh – blocks human PAF acetylhydrolase 1b catalytic subunit 2; P68402; recombinant PAFAH1B2, FP-rhodamine activity probe, fluorescence polarization; inhibition, % at 3.39 µM; hit rate 1.2% among 340,000; AID 492953;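 active means inhibition above the mean of all tested compounds plus 3 SD, cut at about 24% in these data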;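 further: 0% = enzyme with DMSO and 100% = wells lacking PAFAH1B2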
Target sequence (P68402 whole entry, looked up): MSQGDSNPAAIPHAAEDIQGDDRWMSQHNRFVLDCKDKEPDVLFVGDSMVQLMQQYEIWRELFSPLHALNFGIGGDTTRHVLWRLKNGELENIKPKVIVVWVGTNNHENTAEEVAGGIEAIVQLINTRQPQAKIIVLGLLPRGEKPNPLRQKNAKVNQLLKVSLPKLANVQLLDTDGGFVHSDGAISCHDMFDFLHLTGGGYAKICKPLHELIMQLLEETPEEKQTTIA
PAFAH2 inh – inhibitors of human PAFAH2; Q99487; recombinant PAFAH2, FP-rhodamine activity probe, fluorescence polarization; inhibition, % at 3.39 µM; hit rate 0.99% among 340,000;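 active means inhibition above the mean over all tested compounds plus 3 SD, cut at about 30% in these data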;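 further: inhibitors block probe labeling of enzyme so polarization drops; 0% = enzyme with DMSO and 100% = wells lacking PAFAH2 protein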
pPAFAH inh – inhibitors of human plasma PAF acetylhydrolase (pPAFAH). AID 463082. inhibition, % at 3.39 µM. Q13093. recombinant pPAFAH, FP-rhodamine probe fluorescence polarization. hit rate 1.5% among 330,000;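 active means inhibition above the mean inhibition across the screen plus 3 SD, cut at about 25% in these data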;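 further: inhibitors block binding of the rhodamine activity-based probe so polarization drops; 0% = enzyme with DMSO and 100% = wells lacking pPAFAH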
Target sequence (Q13093 whole entry, looked up): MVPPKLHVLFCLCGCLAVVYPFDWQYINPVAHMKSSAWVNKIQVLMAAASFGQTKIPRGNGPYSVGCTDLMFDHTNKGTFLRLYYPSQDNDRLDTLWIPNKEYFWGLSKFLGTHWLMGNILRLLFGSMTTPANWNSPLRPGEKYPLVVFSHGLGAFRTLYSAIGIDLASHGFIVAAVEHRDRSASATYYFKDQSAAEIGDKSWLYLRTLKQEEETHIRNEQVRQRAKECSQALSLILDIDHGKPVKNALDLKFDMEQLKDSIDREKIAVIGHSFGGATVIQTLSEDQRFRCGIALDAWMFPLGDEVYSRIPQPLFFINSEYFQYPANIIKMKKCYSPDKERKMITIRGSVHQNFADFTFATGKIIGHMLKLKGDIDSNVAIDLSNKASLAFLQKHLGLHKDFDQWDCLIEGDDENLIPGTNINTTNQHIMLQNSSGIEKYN
PAFAH1B3 FP inh – blocks human PAF acetylhydrolase 1B catalytic subunit 3 | Q15102 | recombinant PAFAH1B3, FP-rhodamine probe, fluorescence polarization | inhibition, % at 3.39 µM | hit rate 0.28% among 340,000;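 active means inhibition above the screen-wide average of all tested compounds plus 3 SD, cut at about 25% in these data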;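 further: 0% = enzyme with DMSO only and 100% = wells lacking PAFAH1B3 protein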
* hit, by the source's call. Shown are actives, neighbours in structure and some others; about 2.7% of the full set was active somewhere.

For NC(=O)NC(=O)COC(=O)c1cccc(S(=O)(=O)N2CCCCCC2)c1 the results were TCR-CD3 inh 0, PAFAH1B2 FP inh 27*, PAFAH2 inh -1, pPAFAH inh -4 and PAFAH1B3 FP inh 2.
For COc1ccc(OC)c(C2NC(=O)NC(C)=C2C(=O)OCc2ccccc2)c1 (stereo not given) the results were TCR-CD3 inh -3, PAFAH1B2 FP inh 2, PAFAH2 inh -11, pPAFAH inh 15 and PAFAH1B3 FP inh 8.
Screening O=c1c2ccccc2nc2n1C(CSCc1ccc(Cl)cc1Cl)CS2 (stereo not given) returned TCR-CD3 inh -4, PAFAH1B2 FP inh 39*, PAFAH2 inh 12, pPAFAH inh 4 and PAFAH1B3 FP inh 10.
`CC(Oc1ccc(F)cc1)C(=O)Nc1cc(Cl)ccc1-n1cncn1` (stereo not given) gave TCR-CD3 inh 5, PAFAH1B2 FP inh 4, PAFAH2 inh 3, pPAFAH inh 2 and PAFAH1B3 FP inh -3.
For Cc1ccc(S(=O)(=O)Nc2cccc3c2O[C@H](CN(C)C(=O)Nc2ccc(C(F)(F)F)cc2)[C@@H](C)CN([C@H](C)CO)C3=O)cc1 the results were TCR-CD3 inh 1, PAFAH1B2 FP inh 22, PAFAH2 inh 14, pPAFAH inh 20 and PAFAH1B3 FP inh -1.
CN1OC[C@@H]2CN(C(=O)c3ccc(C#N)cc3)[C@H](c3cccc(Br)c3)C[C@@H]21 was read as TCR-CD3 inh 8.
For O=C(C[C@@H]1C[C@@H]2c3cc(NC(=O)c4ccc5c(c4)OCO5)ccc3O[C@@H]2[C@@H](CO)O1)NCc1cccnc1 the results were TCR-CD3 inh 2.
`Cc1cn([C@@H](CCCCNC(=O)OC(C)(C)C)C(=O)NCCCCCCCCCCC(=O)N2CCN(C(=O)OC(C)(C)C)CC2)nn1` gave PAFAH1B2 FP inh 3, PAFAH2 inh 12, pPAFAH inh 12 and PAFAH1B3 FP inh 7.
CCOC(=O)c1c(N)sc2c1CCC(CC)C2 (stereo not given) was read as TCR-CD3 inh -7, PAFAH1B2 FP inh 3, PAFAH2 inh 5, pPAFAH inh 26* and PAFAH1B3 FP inh -1.
Cc1ccc2nc(-c3ccccc3)cn2c1 was read as TCR-CD3 inh 5, PAFAH1B2 FP inh 2, PAFAH2 inh 6, pPAFAH inh -4 and PAFAH1B3 FP inh 6.
Screening COC(=O)c1ccc(N2CCCCC2)c(NS(=O)(=O)c2ccc(C)cc2)c1 returned TCR-CD3 inh 9, PAFAH1B2 FP inh 3, PAFAH2 inh 1, pPAFAH inh -1 and PAFAH1B3 FP inh 4.
Screening CC(=O)c1c(C)[nH]c(C(=O)Nc2ccc(Cl)c(S(=O)(=O)N(C)C)c2)c1C returned TCR-CD3 inh -2, PAFAH1B2 FP inh 5, PAFAH2 inh -10, pPAFAH inh -3 and PAFAH1B3 FP inh 11.
For Cc1nc2c(C(=O)NCCC3=CCCCC3)c[nH]n2c(=O)c1Cl the results were TCR-CD3 inh 3, PAFAH1B2 FP inh 12, PAFAH2 inh 9, pPAFAH inh 28* and PAFAH1B3 FP inh 15.
COc1cccc(NC(=O)CN(C)CC(=O)Nc2ccc(C)c([N+](=O)[O-])c2)c1 was read as TCR-CD3 inh 3, PAFAH1B2 FP inh 0, PAFAH2 inh 5, pPAFAH inh 0 and PAFAH1B3 FP inh 6.
`COc1ccc(Nc2nc(-c3cccs3)cs2)c(OC)c1` gave TCR-CD3 inh -10, PAFAH1B2 FP inh 6, PAFAH2 inh 0, pPAFAH inh 9 and PAFAH1B3 FP inh 8.
For CC(=O)Nc1cccc(OCc2ccc(S(=O)(=O)Cc3ccccc3)cc2)c1 the results were TCR-CD3 inh 1, PAFAH1B2 FP inh 2, PAFAH2 inh 6, pPAFAH inh 10 and PAFAH1B3 FP inh 6.
For Nc1nc(SCC(=O)C23CC4CC(CC(C4)C2)C3)n[nH]1 the results were TCR-CD3 inh 5, PAFAH1B2 FP inh 27*, PAFAH2 inh 0, pPAFAH inh 3 and PAFAH1B3 FP inh -2.
CC(C)CC(C(=O)Nc1oc(-c2ccco2)c(-c2ccco2)c1C#N)N1C(=O)c2ccccc2C1=O (stereo not given) was read as TCR-CD3 inh -4, PAFAH1B2 FP inh 3, PAFAH2 inh 18, pPAFAH inh 32* and PAFAH1B3 FP inh 7.
`O=C(COC(=O)CC1CCCC1)Nc1ccc(OC(F)F)cc1` gave TCR-CD3 inh -3, PAFAH1B2 FP inh 1, PAFAH2 inh 62*, pPAFAH inh 28* and PAFAH1B3 FP inh 3.
For COc1cc(C(C)=O)ccc1OCC(O)CN(CCO)Cc1ccccc1 (stereo not given) the results were TCR-CD3 inh -3, PAFAH1B2 FP inh -3, PAFAH2 inh 7, pPAFAH inh 32* and PAFAH1B3 FP inh -3.
For O=C(COC(=O)c1cc[n+]([O-])cc1)Nc1ccc([N+](=O)[O-])cc1C(F)(F)F the results were TCR-CD3 inh 1, PAFAH1B2 FP inh -1, PAFAH2 inh 4 and PAFAH1B3 FP inh 7.
For CCOC(=O)c1sc(N=NC2=C(O)CCCC2=O)c(C(=O)OCC)c1C the results were TCR-CD3 inh 4, PAFAH1B2 FP inh -5, PAFAH2 inh 10, pPAFAH inh 28* and PAFAH1B3 FP inh 2.
For COc1ccc(CCn2c(-c3ccc(C(C)(C)C)cc3)n[nH]c2=S)cc1OC the results were TCR-CD3 inh -4, PAFAH1B2 FP inh 25*, PAFAH2 inh 11, pPAFAH inh 1 and PAFAH1B3 FP inh 5.
Screening O=C(CCc1ccccc1)Nc1nc2nc(-c3ccccc3)cc(=O)n2[nH]1 returned TCR-CD3 inh 11, PAFAH1B2 FP inh 27*, PAFAH2 inh 5, pPAFAH inh -4 and PAFAH1B3 FP inh 12.
`O=C(NNC(=O)C1CCCCC1)c1ccco1` gave TCR-CD3 inh 6, PAFAH1B2 FP inh 1, PAFAH2 inh 4, pPAFAH inh 0 and PAFAH1B3 FP inh 4.
`CCS(=O)(=O)c1ccc2oc(SCC(=O)c3c(N)n(C4CC4)c(=O)[nH]c3=O)nc2c1` gave TCR-CD3 inh -5, PAFAH1B2 FP inh 0, PAFAH2 inh 8, pPAFAH inh -2 and PAFAH1B3 FP inh 6.
Screening N#C/C(=C\c1ccc(O)c(O)c1)C(=O)NCCc1ccccc1 returned TCR-CD3 inh 8, PAFAH1B2 FP inh 64*, PAFAH2 inh 36*, pPAFAH inh 27* and PAFAH1B3 FP inh 15.
`CCOc1ccc(/C=C2\SC(=S)N(C(C(=O)O)c3ccccc3)C2=O)cc1OC` (stereo not given) gave TCR-CD3 inh 4, PAFAH1B2 FP inh 3, PAFAH2 inh 2, pPAFAH inh 1 and PAFAH1B3 FP inh 5.
Screening CCN(CC)C(=O)[C@H]1CC(CC(=O)NC/C=C(\C)CCC=C(C)C)C(=O)N2CCc3c([nH]c4ccc(OC)cc34)[C@]12C (stereo not given in full) returned TCR-CD3 inh -4, PAFAH1B2 FP inh 0, PAFAH2 inh 6, pPAFAH inh 26* and PAFAH1B3 FP inh 8.
Screening CCC(c1nc2ccccc2[nH]1)n1c(-c2ccc3cc[nH]c3c2)nc2ccccc21 (stereo not given) returned TCR-CD3 inh 1.
`C[C@H](CO)N1C[C@H](C)[C@@H](CN(C)C(=O)Nc2ccccc2)Oc2ccc(NS(=O)(=O)c3cn(C)cn3)cc2C1=O` gave TCR-CD3 inh -2, PAFAH1B2 FP inh 7, PAFAH2 inh 12, pPAFAH inh 2 and PAFAH1B3 FP inh 10.

Source: PubChem BioAssay (The Scripps Research Institute Molecular Screening Center)
